In PubChem BioAssay (NCI):
Values joined by “and” are separate entries in the source; they are usually repeats but may differ in a detail not shown here. Identical values can stand only once. This is part of a sample that, as a whole, favours compounds with a hit. Of some 83,000 tested, about 20% had one in any assay.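 Cells were grown in 96-well plates and exposed to the test compound at a single concentration for 48 hours; results are reported as percent growth, with values below 10 considered active.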 Active and inactive are the calls of the source.

Experiments:
Assay in all cases: NCI-60 one-dose screen, 48 h (100 = growth as untreated, 0 = no growth, -100 = all killed)
Settings in all cases: 10 µM unless noted
SK-MEL-2 melanoma = tested on: SK-MEL-2 melanoma
EKVX NSCLC = tested on: EKVX NSCLC
SN12C renal = tested on: SN12C renal
UO-31 renal = tested on: UO-31 renal
TK-10 renal = tested on: TK-10 renal
ACHN renal = tested on: ACHN renal
CAKI-1 renal = tested on: CAKI-1 renal
A498 renal = tested on: A498 renal
CCRF-CEM leukemia = tested on: CCRF-CEM leukemia
MOLT-4 leukemia = tested on: MOLT-4 leukemia

SMILES | growth (SK-MEL-2 melanoma) | growth (EKVX NSCLC) | growth (SN12C renal) | growth (UO-31 renal) | growth (TK-10 renal) | growth (ACHN renal) | growth (CAKI-1 renal) | growth (A498 renal) | growth (CCRF-CEM leukemia) | growth (MOLT-4 leukemia)
COc1cccc(C2C(C#N)=C(N)Oc3cc(OCCCCCC[P+](c4ccccc4)(c4ccccc4)c4ccccc4)ccc32)c1 (stereo not given) | -59.2% (active) | -0.839% (active) | -31.4% (active) | 39.2% (inactive) | -16.5% (active) | 18% (inactive) | -8.91% (active) | -30% (active) | 1.92% (active) | -15.8% (active)
CCCCCCCCCCCCC[C@H](O)C[C@H](O)[C@H](C)N | 113% [1.25 µM] (inactive) | 99.4% [1.25 µM] (inactive) | 105% [1.25 µM] (inactive) | 112% [1.25 µM] (inactive) | 137% [1.25 µM] (inactive) | 102% [1.25 µM] (inactive) | 110% [1.25 µM] (inactive) | 93.7% [1.25 µM] (inactive) | 25% [1.25 µM] (inactive) | 51.7% [1.25 µM] (inactive)
Cc1ccc(-c2nc3nc(-c4ccccc4)nc(N4CCN(S(=O)(=O)c5ccccc5)CC4)c3o2)cc1 | 76.9% (inactive) | 96.1% (inactive) | 94.3% (inactive) | 99.2% (inactive) | 79.1% (inactive) | 72% (inactive) | 84% (inactive) | 99.3% (inactive) | 108% (inactive) | 102% (inactive)
CCOC(=O)c1c(-c2ccc(C)cc2)c(C#N)c(=O)n(-c2cccc(C(F)(F)F)c2)c1N | 116% (inactive) | 98.8% (inactive) | 95.1% (inactive) | 81.6% (inactive) | 112% (inactive) | 96.7% (inactive) | 91.2% (inactive) | 106% (inactive) | 101% (inactive) | 104% (inactive)
Cn1cc2c(=O)nc3c(-c4nc5ccccc5[nH]4)n[nH]n3c2n1 | 30.4% (inactive) | 95.6% (inactive) | 77.9% (inactive) | 90.8% (inactive) | 120% (inactive) | 98.1% (inactive) | 86.8% (inactive) | 58.7% (inactive) | 6.27% (active) | 47.8% (inactive)
CC12CCC(C(=O)CC1=O)C2(C)C (stereo not given) | 110% (inactive) | 97.5% (inactive) | 102% (inactive) | 88.3% (inactive) and 87.1% (inactive) | 100% (inactive) and 105% (inactive) | 107% (inactive) and 106% (inactive) | 101% (inactive) and 97% (inactive) | 93.2% (inactive) and 108% (inactive) | 103% (inactive) and 96.8% (inactive) | 82.6% (inactive) and 96.5% (inactive)
CCC(=O)Oc1cc(Cl)c(Cl)cc1Cl | 103% (inactive) | 102% (inactive) | 97.9% (inactive) | 95.3% (inactive) | 98.5% (inactive) | 101% (inactive) | 99.2% (inactive) | 83.3% (inactive) | 105% (inactive) | 111% (inactive)
c1cc(NCCCCN2CCOCC2)c2ccc3c(ccc4c(NCCN5CCOCC5)ccnc43)c2n1 | 99.2% (inactive) | 94.8% (inactive) | 64.8% (inactive) | 64.7% (inactive) | 143% (inactive) | 60.2% (inactive) | 64.2% (inactive) | 86.1% (inactive) | 36.9% (inactive) | 43.2% (inactive)
CCOC(=O)c1nnn(Cc2cc(=O)oc3c2ccc2ccccc23)c1C | 110% (inactive) | 105% (inactive) | 96.7% (inactive) | 77.3% (inactive) | 101% (inactive) | 97.9% (inactive) | 98% (inactive) | 108% (inactive) | 88.2% (inactive) | 108% (inactive)
COc1cc(Nc2nc3ccccc3cc2C(=O)Nc2ccc(F)c(F)c2)cc(OC)c1OC | 48.2% (inactive) | 30% (inactive) | 12.5% (inactive) | 21.8% (inactive) | 47.8% (inactive) | 5.68% (active) | 46.5% (inactive) | -3.64% (active) | 24.7% (inactive) | 14.2% (inactive)
CC(C)=CCc1cc(O)c(O)c2oc3cc(O)cc(O)c3c(=O)c12 | 97.3% (inactive) | 78.2% (inactive) | 58.4% (inactive) | 45.9% (inactive) | 46.7% (inactive) | 41.5% (inactive) | 36.7% (inactive) | 101% (inactive) | 29.5% (inactive) | 31.9% (inactive)
COc1ccc2c(c1)oc1c(C)c3c(c(C)c12)C(=O)N(Nc1ccccc1)C3=O | 99% (inactive) | 108% (inactive) | 97% (inactive) | 84% (inactive) | 114% (inactive) | 99.4% (inactive) | 91.5% (inactive) | 117% (inactive) | 111% (inactive) | 99.8% (inactive)
Cn1ccnc1CN1CCSC(C(=O)Nc2ccccc2)C1 (stereo not given) | 102% (inactive) | 106% (inactive) | 91.4% (inactive) | 89.2% (inactive) | 101% (inactive) | 93.2% (inactive) | 89.2% (inactive) | 97% (inactive) | 80.9% (inactive) | 94.3% (inactive)
CCCCCCCCCCCCCCCC[N+](C)(C)CCN(Cc1ccc(OC)cc1)c1ncccn1 | 59.8% (inactive) | -84.6% (active) | -57.9% (active) and 34% (inactive) | 9.57% (active) and 80.3% (inactive) | -90.3% (active) and 71.7% (inactive) | 45.7% (inactive) and 67% (inactive) | 44.1% (inactive) | -70.4% (active) | -53.1% (active) and 23.7% (inactive) | -52% (active) and 23.9% (inactive)
Cc1ccc(/C=C/c2c(C(=O)/C=C/c3ccccc3)c(C)nc3ccccc23)cc1 | 2.34% (active) | 46.5% (inactive) | 36.9% (inactive) | 18.4% (inactive) | 29.3% (inactive) | 8.19% (active) | 22.3% (inactive) | 59.3% (inactive) | 5.43% (active) | 6.13% (active)
CN1CCN(Cc2ccc(NC(=O)c3nc4ccc5[nH]ncc5c4c4c3CCCC4)cc2C(F)(F)F)CC1 | -63.5% (active) | 37.2% (inactive) | -88.7% (active) | -85.9% (active) | -86.7% (active) | -79.4% (active) | -46.6% (active) | 92.9% (inactive) | -11.1% (active) | -27% (active)
COc1ccc(/C=N/C2=C(C#N)C(c3ccccc3)c3c(ccc4ccccc34)O2)cc1 (stereo not given) | 49.7% (inactive) | 32.7% (inactive) | 48% (inactive) | 37.5% (inactive) | 64.4% (inactive) | 35.3% (inactive) | 13.9% (inactive) | -6.08% (active) | 15.2% (inactive) | 27.3% (inactive)
O=C(Nc1ccc2ccccc2c1)c1cc2ccccc2cc1O | 79.3% (inactive) | 99.7% (inactive) | 89.2% (inactive) | 58.8% (inactive) | 103% (inactive) | 89.2% (inactive) | 87.1% (inactive) | 90.4% (inactive) | 75% (inactive) | 82.2% (inactive)
CCNC(=O)Nc1ncccc1OCc1ccc(F)cc1 | 99.8% (inactive) | 102% (inactive) | 107% (inactive) | 93.7% (inactive) | 92.8% (inactive) | 108% (inactive) | 90.1% (inactive) | 88.3% (inactive) | 101% (inactive) | 98% (inactive)
C=C1C(=O)O[C@H]2[C@H]1CC/C(CNS(=O)(=O)c1ccc3ccccc3c1)=C\CC[C@@]1(C)O[C@@H]21 | 43.7% (inactive) | 66.6% (inactive) | 29.1% (inactive) | -88% (active) | -78.5% (active) | -39.3% (active) | 15.3% (inactive) | 58.2% (inactive) | -18.1% (active) | -27.6% (active)
COc1cc(C(=O)c2ccccc2C(=O)O)c(OC)c2c1CCCC2 | 115% (inactive) | 87.7% (inactive) | 96.4% (inactive) and 98.3% (inactive) | 81.9% (inactive) and 84.1% (inactive) | 67.5% (inactive) and 107% (inactive) | 102% (inactive) and 103% (inactive) | 98.2% (inactive) and 98.9% (inactive) | 52.8% (inactive) and 110% (inactive) | 113% (inactive) and 90.4% (inactive) | 86.3% (inactive) and 95.7% (inactive)
CC(C)(C)c1cc(NC(=O)Nc2ccc(-c3cn4c(n3)sc3cc(OCCN5CCOCC5)ccc34)cc2)no1 | 10.8% (inactive) | 47.6% (inactive) and 68.4% (inactive) | 15.6% (inactive) and 19.3% (inactive) | 10.7% (inactive) and 28.2% (inactive) | 24.2% (inactive) and 45% (inactive) | 12.4% (inactive) and 26.7% (inactive) | 30.4% (inactive) and 13.4% (inactive) | 8.16% (active) and 37.7% (inactive) | 18.7% (inactive) and 20% (inactive) | 1.69% (active) and 40% (inactive)
COc1ccc(-c2cc(-c3cc(OC)c(OC)c(OC)c3)c(C#N)c(=O)n2CCCCC(=O)O)cc1 | 107% (inactive) | 98.5% (inactive) | 90.6% (inactive) | 65.7% (inactive) | 112% (inactive) | 91.2% (inactive) | 70.9% (inactive) | 85.6% (inactive) | 85.3% (inactive) | 105% (inactive)
O=C1OCC2=C1C(c1cccc(C(F)(F)F)c1)c1cc3c(cc1N2CCO)CCC3 (stereo not given) | 9.34% (active) | 40.7% (inactive) | 24.9% (inactive) | 35.5% (inactive) | 53.9% (inactive) | 23.4% (inactive) | 26.9% (inactive) | 1.23% (active) | 6.63% (active) | 7.83% (active)
COc1ccc2nc3cc(Cl)ccc3c(NCCCNCCC(C)O)c2c1 (stereo not given) | -48.2% (active) | -7.41% (active) | -25.9% (active) | -28.1% (active) | 8.67% (active) | -1.05% (active) | -3.91% (active) | -79% (active) | -24% (active) | -18.1% (active)
